Growth data for 13 compounds are collected here from PubChem BioAssay (NCI).

Each structure is given as a SMILES string. The panel holds about 83,000 compounds, 20% with a hit somewhere; the sample as a whole holds those more often.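 Each cell line was grown in a 96-well plate and treated with one concentration of compound for 48 hours. Values below 10 were considered active.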 Activity calls are given as the source filed them.

This assay concerns NCI-H322M lung. Description: NCI-60 one-dose screen, 48 h (100 = growth as untreated, 0 = no growth, -100 = all killed). Conditions: 10 µM unless noted.
For `NC(=O)n1c(=O)n(-c2cccc(C(F)(F)F)c2)c(=O)c2cc(-c3ccc(F)cc3F)ccc21`, the growth was 0.936% (active).
As for `O=C1CSC(c2cn(-c3ccccc3)nc2-c2ccc(Cl)cc2)N1c1ccccc1` (stereo not drawn), the figure is 112% (inactive); as for `COc1ccc(/C=N/NC(=O)CSc2nc(-c3cnccn3)cc(-c3cccs3)c2C#N)cc1`, 84.4% (inactive); as for `C#Cc1cc(OC)c(C(=O)Nc2ccc(F)cc2C(=O)Nc2cccc(S(=O)(=O)C(F)(F)F)c2)cn1`, 88.9% (inactive).
On to `CN1c2ccccc2Sc2cc(/C=N/Nc3ccnc4cc(Cl)ccc34)ccc21`, for which the growth is 107% (inactive).
`O=C(/C=C/c1cccc(F)c1)c1cccc(OCCCOc2cccc(C(=O)/C=C/c3cccc(F)c3)c2)c1`: the growth was 101% (inactive).
On to `CN1CCN(Cc2ccc(NC(=O)c3cncc(C#Cc4cnc(N)nc4)c3)cc2C(F)(F)F)CC1`, for which the growth is 34.3% (inactive).
As for `O=C(CSc1nc2ccccc2c(=O)n1-c1ccc(Cl)c(Cl)c1)Nc1ccc(S(=O)(=O)Nc2ccc(Cl)nn2)cc1`, the figure is 91.7% (inactive).
Under `Cc1[nH]c(C(=O)Nc2ccc(C(N)=O)cc2N2CCOC(C)C2)c(Cl)c1Cl` (stereo not drawn) stands 95.1% (inactive).
Under `N#Cc1nc(-c2ccccc2)oc1N1CCC(C2(C(F)(F)F)N=N2)CC1` stands 107% (inactive).
On to `C/C(=C(\c1ccc(O)cc1)c1ccc(OCCN2CCCCCC2)cc1)c1ccc(Cl)cc1`, for which the growth was -18.9% (active).
As for `COc1ccc(C(=O)c2c(N)c(C#N)cn2-c2ccc(Cl)cc2Cl)cc1`, the figure is 93.8% (inactive); as for `C#C[C@]1(O)CC[C@H]2[C@@H]3CC=C4c5sc(Nc6cccc(F)c6)nc5CC[C@]4(C)[C@H]3CC[C@@]21C`, 53.7% (inactive).
